# According to PubChem BioAssay AID778 (Sanford-Burnham Center for Chemical Genomics, 2007):
# About 20,000 (21%) of roughly 96,000 compounds were called active.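 How the source made its calls: active means CYP2C19 inhibition above a set limit at 5 µM in the primary screen (cut at about 50% in these data); inactive means the rest.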 A selection follows.
# Biological target: Cytochrome P450 2C19 (Homo sapiens) (UniProt P33261)
# Assay: blockers of cytochrome P450 2C19 activity – biochemical, luminescence, ADME assay, primary screen (AID 778);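 further: plate controls were negative control wells for no effect and 2.5 mM tranylcypromine positive control for full effect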
# Settings: CYP2C19 Supersomes, luciferin-H EGE luminescence, 30 min; at 5 µM; stronger effect = higher value
# Chain of Cytochrome P450 2C19 (Homo sapiens) (P33261 whole entry, looked up): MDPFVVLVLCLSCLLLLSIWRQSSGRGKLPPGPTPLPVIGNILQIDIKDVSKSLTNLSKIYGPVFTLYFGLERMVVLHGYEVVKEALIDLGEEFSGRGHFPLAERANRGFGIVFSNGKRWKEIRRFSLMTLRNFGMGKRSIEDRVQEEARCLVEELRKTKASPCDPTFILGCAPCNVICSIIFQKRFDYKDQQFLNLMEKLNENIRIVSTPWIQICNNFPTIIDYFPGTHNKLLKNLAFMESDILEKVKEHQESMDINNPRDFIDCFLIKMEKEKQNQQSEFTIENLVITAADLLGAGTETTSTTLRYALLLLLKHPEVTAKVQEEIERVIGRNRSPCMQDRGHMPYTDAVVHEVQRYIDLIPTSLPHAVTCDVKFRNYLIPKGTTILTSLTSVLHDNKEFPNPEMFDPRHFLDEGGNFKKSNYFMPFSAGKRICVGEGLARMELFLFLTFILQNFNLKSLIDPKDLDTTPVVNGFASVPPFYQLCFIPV
row,Compound,inhibition
1,Cc1nnc(SCCCn2c(N3CCCCC3)nc3c2c(=O)[nH]c(=O)n3C)s1,22.6% (inactive)
2,Cc1nn(C)c(Oc2ccccc2)c1[N+](=O)[O-],64% (active)
3,CCN(CC)c1ccc2oc(=O)c(C)nc2c1,18.7% (inactive)
4,CCOC(=O)CSc1nnc(CNC(=O)c2cccs2)n1-c1ccccc1,-5.7% (inactive)
5,Cc1nc(C)c2c(c1C(F)(F)F)-c1ccccc1C2(F)F,-21.2% (inactive)
6,CCn1c(=N)c(C(=O)NCCCOC)cc2c(=O)n3cccc(C)c3nc21,-9.8% (inactive)
7,Cc1cc(-n2nc(C)cc2C)n2nc(C)c(-c3ccccc3)c2n1,21.4% (inactive)
8,CC1CCCN(c2ccc(C(=O)NCCc3ccccc3)cn2)C1 (stereo unspecified),60.7% (active)
9,COc1ccc(Oc2coc3cc(OC(=O)c4cncc(Br)c4)ccc3c2=O)cc1,-9.2% (inactive)
10,CCOc1ccc(OCC)c(-c2c(=O)n(OCc3ccc(Cl)cc3)c3ccccc3[n+]2[O-])c1,76.2% (active)
11,CCC1CCCCN1C(=O)Nc1cccc(NC(=O)N2CCCCC2CC)c1 (stereo unspecified),-10.7% (inactive)
12,Cc1ccc2[nH]c(=O)c(CN(CCCN(C)C)C(=O)Nc3cccc(Cl)c3)cc2c1,-4.4% (inactive)
13,Cc1ccc(-n2c(N)c(C(=O)N3CCOCC3)sc2=S)c(C)c1,20.4% (inactive)
14,Cc1ccsc1C(C(=O)NC1CCCCC1)N(C(=O)Cc1cccs1)C1CC1 (stereo unspecified),-2.9% (inactive)
15,CCOC(=O)C1CCc2nc3ccccc3c(=O)n21 (stereo unspecified),17.8% (inactive)
16,CC(Oc1ccc(Cl)cc1)c1ccnn1S(C)(=O)=O (stereo unspecified),69.5% (active)
17,C[C@H](NC(=O)OC(C)(C)C)c1nnc(SCC(N)=O)o1,49.9% (inactive)
18,CN1c2ccccc2-c2nc3ccccc3n2C1c1ccco1 (stereo unspecified),14.2% (inactive)
19,COC(=O)Nc1ncc(CN2CCCCC2)s1,-1.3% (inactive)
20,COCCCn1c2nc3ccccc3nc2c2c(=O)n(Cc3ccc(Cl)cc3)c(C)nc21,59.8% (active)
21,N#Cc1c2c(c(N3CCN(CCO)CC3)n3c1nc1ccccc13)CCCC2,34.5% (inactive)
22,CC1(C)Cc2ccccc2-c2nnc(-c3cccc(O)c3)n21,-16.2% (inactive)
23,CCC(=O)Nc1ccc(C(=O)CSc2nnc(CNc3ccc(Cl)cc3)o2)cc1OC,11% (inactive)
24,O/N=C1\CC2(Cc3nonc31)OCCO2,-5.4% (inactive)
25,Cn1c(=O)n(CCc2ccccc2)c(=O)c2c1nc1n2CCCN1c1ccccc1,14.9% (inactive)
26,CSCCC(NC(=O)COc1ccccc1)C(=O)OCC(=O)c1cc2ccccc2o1 (stereo unspecified),28.3% (inactive)
